Source: PubChem BioAssay
Compounds with a hit are over-represented: about 8.8% of the library has one in this group of screens.
HT1080-NT tox = kills 2HG-producing HT-1080-NT fibrosarcoma cells | AID 686970 | HT-1080-NT fibrosarcoma viability, CellTiter-Glo ATP luminescence, 48 h | Potency, µM (top dose mostly 46.1 µM), without a hit: top-dose activity, negative = less viability, most hits filed as cytotoxic | hit rate 1.6% among 360,000;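 also: NT is the 2HG producing partner of a matched IDH1 knockdown line; potency is read from the fitted curve at half-maximal effect; 0% = DMSO-treated cells and -100% = media-only wells without cells; nearly all actives have a fitted effect of over 55% in size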
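750 cells/well, RPMI + 5% FBS; 2 h settle, compound pin-transfer, 48 h at 37 degrees C. CellTiter-Glo 10 min RT, luminescence. Normalized to DMSO and media-only wells.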
IL1B secr inh = inhibitors of inflammasome signaling (IL-1 beta secretion); THP-1 LPS/ATP IL-1B secretion, AlphaLISA, 16 h; hits give low values; hit rate 4.7% among 360,000; AID 743279; activity change, % at 57.5 µM; in the data active = activity change below about -50%; inconclusive = mostly about -30% to -49%
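Secreted IL-1B measured by AlphaLISA bead assay after 16 h compound exposure of THP-1 cells; compounds (final up to 57.5 uM) added 1 h before LPS (250 ng/mL) and ATP (1.25 mM) stimulation; lower signal means less secretion.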
KB-3-1 cytotox = KB-3-1 parental cell cytotoxicity; hit rate 1.4% among 400,000; KB-3-1 viability, CellTiter-Glo ATP luminescence, 72 h; Potency, µM (highest dose often 46.1 µM), actives largely listed as cytotoxic; AID 1347075; also: potency is read from the fitted curve at half-maximal effect; nearly all actives have a fitted effect of over 60% in size
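Viability of parental KB-3-1 cells, measured by CellTiter-Glo luminescence, followed a 72 h incubation at 37 °C with pinned compounds in phenol-red-free DMEM containing 10% FBS.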
KB-V1 cytotox = kills drug-selected multidrug resistant KB-V1 cells; KB-V1 MDR cells viability, CellTiter-Glo, 72 h; Potency, µM (doses to about 46.1 µM), actives largely listed as cytotoxic; hit rate 3.4% among 400,000; also: potency is read from the fitted curve at half-maximal effect; nearly all actives have a fitted effect of over 60% in size
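Following 72 h at 37 degrees C with compound, KB-V1 cell viability was read by CellTiter-Glo luminescence, medium being phenol-red-free DMEM plus 10% FBS; concentration-response parameters came from normalized, curve-fitted qHTS data.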
HT1080 IDH1KD tx = toxicity to HT-1080 IDH1 knockdown cells (counter line) | HT-1080 IDH1 knockdown viability, ATP luminescence, 48 h | Potency, µM (titrated, usually from 46.1 µM), for inactives: top-dose activity, negative = toxicity, hits mostly cytotoxic | hit rate 2% among 360,000;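 also: potency is read from the fitted curve at half-maximal effect; 0% = DMSO wells and -100% = cell-free medium wells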
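Cytotoxicity counter-line: IDH1KD HT-1080, 48 h, CellTiter-Glo. Curves classed by r2, magnitude and activity.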
* = called active by the depositor; i = inactive; ? = inconclusive; nt = not tested or not shown. Unless noted, calls follow the shape of the dose curve; as a rule, active = well fitted curve in the direction sought with a large enough effect; inconclusive = small, poorly fitted or top-dose-only effect, or another doubt; inactive = no such curve, though single readings can be large; an effect the other way counts as inactive or inconclusive. Unless noted, % is scaled to controls: 0 for no effect and ±100 for the full control effect.

SMILES | HT1080-NT tox | IL1B secr inh | KB-3-1 cytotox | KB-V1 cytotox | HT1080 IDH1KD tx
O=c1cc(SCc2ccccc2)nc[nH]1 | 1% | -80* | i | i | -5%
OCCN1CCN(Cc2cc(Cl)c3cccnc3c2O)CC1 | 5µM* | 72 | ? | 5.8µM* | 3.2µM*
CCN(C(=O)COc1ccc(C)cc1OC)c1cccc2ccccc12 | -21% | -7 | i | 12µM* | ?
Fc1ccc(N2CCN(Cc3cn[nH]c3-c3ccccc3)CC2)cc1 | -6% | 18 | i | i | -11%
O=c1c2ccc(F)cc2sn1-c1ccccc1 | -25% | -106* | ? | ? | ?
COc1cc(/C=N/Nc2ccc(Cl)nn2)cc(OC)c1O | 24% | -8 | i | i | 27%
Cc1ccccc1OCc1nc2ccccc2c(=O)n1/N=C/c1c[nH]c2ccccc12 | ? | 9 | i | i | ?
COc1cc(CNC(=O)c2ccc3nc(CCc4ccccc4)oc3c2)cc(OC)c1OC | nt | nt | i | i | nt
O=C1c2ccccc2-c2c1c1ccccc1c(=O)n2CCO | -3% | nt | i | 18µM* | ?
CN(C)CCNc1ccc2ncn3c4ccc(O)cc4c(=O)c1c23 | ? | -104* | ? | i | 21µM*
CCCCCCCCN1C(=O)[C@H](CC(=O)NCCCCc2ccccc2)C[C@@]2(C(=O)OCC)CCCC=C12 | ? | -25 | ? | ? | ?
Cc1cc(NS(=O)(=O)c2ccccc2)c(C)c(Cl)c1O | -10% | 3 | ? | 21µM* | 0%
O=S(=O)(c1ccccc1)c1nc(Nc2cccc(O)c2)sc1Cl | 0% | -9 | 16µM* | ? | -1%
O=C1C(Sc2ccccc2)=C[C@@]2(O)CC[C@@H](O)[C@]1(Sc1ccccc1)[C@H]2O | ? | -80* | i | i | ?
CN(C)/C=C1\C(=O)N(C)N=C1C(F)(F)F | 11% | 32 | i | i | 2%
O=C(Nc1nc(-c2ccc3c(c2)OCCO3)cs1)C1CC(=O)N(c2ccc3c(c2)OCCO3)C1 (configuration not stated) | nt | nt | ? | i | nt
O=[N+]([O-])c1cccc(N/N=C/c2cc([N+](=O)[O-])ccc2O)c1 | 23µM* | -9 | i | i | 15µM*
COc1ccc(-c2c(S(=O)(=O)c3ccccc3)cnn2-c2ccccc2)cc1 | -10% | -14 | ? | 23µM* | -23%
CCOC(=O)c1cccc(NC(=O)c2ccc3c(Cl)c4c(nc3c2)CCC4)c1 | nt | nt | i | i | nt
COc1ccc(CCNC(=S)Nc2ccc(C(C)C)cc2)cc1 | -21% | -16 | ? | 23µM* | -6%
Cc1nc2c(C#N)c[nH]n2c(=O)c1CCO | 11% | -9 | i | i | 24%
CCc1c(C)nc2cc(-c3cccc(Br)c3)[nH]n2c1=O | 2% | 28 | i | i | -4%
O=C(Nc1nc2ccc(F)cc2s1)c1ccc([N+](=O)[O-])o1 | ? | -101* | ? | ? | -27%
Cc1ccccc1CN(c1ccc(C(=O)Nc2ccccc2C(=O)NCc2ccco2)cc1)S(C)(=O)=O | -10% | -5 | i | 8.2µM* | ?
CC1(C)Cc2cccc(OCC(=O)OCC(=O)Nc3ccc(S(N)(=O)=O)cc3)c2O1 | -1% | 19 | i | i | 1%
SMILES | HT1080-NT tox | IL1B secr inh | KB-3-1 cytotox | KB-V1 cytotox | HT1080 IDH1KD tx
CN(C(=O)C=Cc1ccccc1)c1ccccc1 | 4% | -9 | i | i | 9%
CCOC(=O)c1cccc(NC(=O)/C=C/c2ccc([N+](=O)[O-])cc2)c1 | -12% | -22 | i | 4.1µM* | -17%
O=C(c1ccc2ncsc2c1)N1CCN(c2ccccc2Cl)CC1 | -14% | -66* | i | ? | -24%
CN(C)S(=O)(=O)N(CC(=O)NCCSc1ccccc1)c1ccccc1 | nt | nt | i | i | nt
C[C@H](CO)N1C[C@H](C)[C@@H](CN(C)Cc2ccc3cccnc3c2)OCc2cnnn2CCCC1=O | 1% | 2 | i | i | 0%
Cn1c(CS(=O)Cc2c(Cl)cccc2Cl)nnc1SCc1c(Cl)cccc1Cl (configuration not stated) | 0% | -9 | i | 5.8µM* | ?
Cc1c(C(=O)N2CCCCCC2)c(S(=O)(=O)N(Cc2ccccc2)C(C)(C)C)c(C)n1C | nt | nt | i | i | nt
O=c1c2ccccc2nc(SCc2cccc(F)c2)n1Cc1ccco1 | -23% | -4 | ? | 7.3µM* | -27%
CCN(CC(=O)NCc1cccs1)C(=O)CCCOc1ccccc1 | 2% | 10 | i | i | -2%
COc1ccc(-n2c(SCC(=O)NC3CCCCC3)nc3ccsc3c2=O)cc1 | -7% | 0 | i | 2.1µM* | 7%
Cc1ccc(OCC(=O)NC2CCCc3ccccc32)c(C)c1 (configuration not stated) | -23% | ? | i | i | -23%
COC(=O)c1ccc(C(=O)N(CCN(C)C)c2nc3c(Cl)cccc3s2)cc1 | 10% | 2 | i | ? | 1%
c1ccc(CCNc2nc(-c3ccncc3)cs2)cc1 | -7% | -60* | i | ? | -14%
CC1=C(CC/C(C)=N/NC(N)=S)C(C)(C)CCC1 | 6.3µM* | -3 | ? | i | 8.9µM*
CNc1cc(Cl)nc(SC)n1 | 0% | 34 | i | ? | 2%
CCN(CC)CCCn1c2c(c(SCC(=O)Nc3ccc(C)c(F)c3)nc1=O)CCC2 | -1% | -67* | i | i | 4%
C/C(=N/NC(=O)c1ccc(C(C)(C)C)cc1)c1ccccn1 | 7.3µM* | 84 | 2.6µM* | ? | 5.8µM*
Nc1nnc(SCCCC(=O)c2ccc(F)cc2)s1 | 4% | 33 | i | i | -1%
Cc1ccc(CNC(=O)CN(C(=O)C2(C)CC(=O)N=C3C=CC=CN32)c2cccc(C)c2C)cc1 (configuration not stated) | 7% | 9 | i | i | 9%
O=C(CSc1ccccc1F)NCCCN1CCCC1=O | 13% | 9 | i | i | 9%
CCCCN(CC)CCCNC(=O)c1cc2cc3ccc(OC)cc3nc2o1 | -18% | -50* | i | i | -20%
